Compounds without any hit were thinned out: in the full panel of roughly 83,000, 20% have a hit.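 For each line, cells grew in 96-well plates with the test compound present at a single concentration for 48 hours.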 Unmarked numbers belong to inactive results. Activity calls are given as the source filed them. How the source made its calls: active means growth percent below 10; inactive means the rest.

One assay relates to HOP-92 NSCLC. In words: NCI-60 one-dose screen, 48 h (100 = growth as untreated, 0 = no growth, -100 = all killed). Particulars: 10 µM unless noted.
Regarding `Cc1ccc(/C=C/C(=O)c2ccc(F)cc2)s1`, the growth was 64%.

On to `O=C1Nc2ccc(Cl)cc2/C1=C/c1cccs1`, for which the growth was 93.7%.

In the case of `N=C1c2nc3n(c2C(=O)c2nc4n(c21)CCCCC4)CCCCC3`, the growth was 126%.

On to `O=C(c1ccccc1)c1ccc(Oc2ccc([N+](=O)[O-])cc2[N+](=O)[O-])cc1`, for which the growth is 52.9%.

In the case of `CC[C@H]1CN2CCc3cc(OC)c(OC)cc3C2C[C@@H]1CC1NCCc2cc(OC)c(OC)cc21` (stereo partly drawn), the growth was -17.8% (active).

`O=C(/C=C/c1cccc(O)c1)c1cccc(-n2cc(-c3ccccc3)[nH]c2=O)c1`: the growth is 26.7%.

As to `CCOC(=O)Nc1cc(-c2ccc(C)c(NS(C)(=O)=O)c2)nn2c(C)nnc12`, the growth is -10.2% (active).

Consider `C1CCC(C(CC2CCCCN2)C2CCCCC2)CC1` (stereo not drawn), for which the growth is -2.64% (active).

Consider `C[C@H]1c2cccc(O)c2C(O)=C2C(=O)[C@]3(O)C(O)=C(C(N)=O)C(=O)[C@@H](N(C)C)[C@@H]3[C@@H](O)[C@@H]21`, for which the growth was 24.3%.

For the molecule `COc1ccc(C(=O)COc2cccc(/C=C3\COc4ccc5ccccc5c4C3=O)c2)cc1`, the growth is 33.8%.

As to `CN1CCC[C@@H]1CCO[C@](C)(c1ccccc1)c1ccc(Cl)cc1`, the growth is 51.6%.

With `C=CCNC(=O)/C(=C/c1cccc([N+](=O)[O-])c1)NC(=O)c1ccccc1`, the growth was 91.9%.

`CCc1ccc(-c2nc(SCC(=O)NC3CCCCC3)n[nH]2)cc1`: the growth was 67.6%.

In the case of `Cc1cc2ccccn2c1C(=O)c1ccc(C(=O)c2ccccc2)cc1`, the growth was 82.3%.

Consider `C[N+]1(C)C2CC[C@@H]1CC(OC(=O)C(O)c1ccccc1)C2` (stereo partly drawn), for which the growth was 91.4%.

Regarding `CC(C)Sc1nc(-c2ccc(Br)cc2)c(C#N)c(N2CCCCC2)n1`, the growth was 105%.

Regarding `CCOC(=O)c1sc(NC(=O)COc2cccc(/C=C3\CCc4cc(OC)ccc4C3=O)c2)nc1C`, the growth is 72.5%.

With `Nc1ccc(Oc2c(F)c(F)c(Oc3ccc(N)cc3)c(F)c2F)cc1`, the growth was 80.5%.

Turning to `CC12CCC3C(=CCc4cc(O)ccc43)C1CCC2=O` (stereo not drawn), the growth was 99.4%.

For the molecule `COc1cccc(C2=NN(C(C)=O)C(c3cc(OC)c(OC)c(OC)c3)C2)c1` (stereo not drawn), the growth was -0.613% (active).

Regarding `Cc1ccc(S(=O)(=O)NCCN2c3nc4ccccc4cc3Sc3cc4ccccc4nc32)cc1`, the growth is 15.7%.

In the case of `COc1cc(-c2nc3nc4sc(C)c(C)c4c(=O)n3[nH]2)cc(OC)c1OC`, the growth was 70.8%.

As for `O=C(CNc1ccc2c(c1)C(=O)c1ccccc1C2=O)Nc1ccc2c(c1)C(=O)c1ccccc1C2=O`, the growth was -65.7% (active).

For `CC(C)=CCNc1ncnc2c1ncn2C1OC(COP(=O)(O)O)C(O)C1O` (stereo not drawn), the growth was 74.5%.

For `CCCCc1ccc(C(N)=O)nc1`, the growth was 62.5%.

As to `Oc1ccccc1/C=N/N1CCCCCC1`, the growth is 50.4%.

On to `CCOc1nc(-c2ccco2)n2nc(-c3ccco3)cc2n1`, for which the growth was 92%.

On to `Cc1onc(-c2ccccc2Cl)c1C(=O)N[C@@H]1C(=O)N2[C@@H]1SC(C)(C)[C@@H]2C(=O)O`, for which the growth is 110%.

Regarding `O=C(Nc1ccccc1)P(=O)(O)c1ccccc1`, the growth is 78.1%.

`CC(C)CC1NC(=O)C(CCCN)NC(=O)C(C(C)C)NC(=O)C2CCCN2C(=O)C(Cc2ccccc2)NC(=O)C(CC(C)C)NC(=O)C(CCCN)NC(=O)C(C(C)C)NC(=O)C2CCCN2C(=O)C(Cc2ccccc2)NC1=O` (stereo not drawn): the growth is -56.7% (active).

On to `Cc1nn(-c2nc3ccccc3s2)c(C)c1Oc1ccccc1O`, for which the growth was 93.2%.

Turning to `O=C(/C=C/c1ccc([N+](=O)[O-])cc1)c1ccc2c3c(cccc13)CC2`, the growth was 55%.

In the case of `O=C(N/N=C/c1cccc([N+](=O)[O-])c1)c1ccc(Br)o1`, the growth is 85.7%.

For `CCN(Cc1cccc(S(=O)(=O)[O-])c1)c1ccc(C(=C2C=CC(=[N+](CC)Cc3cccc(S(=O)(=O)O)c3)C=C2)c2ccccc2S(=O)(=O)O)cc1`, the growth was 87.3%.

Consider `c1ccc2nc(N/N=C3\CCCCC3C3CCCCC3)ccc2c1` (stereo not drawn), for which the growth is -11.3% (active).

Consider `COc1ccc2nc(N/N=C(\C)c3ccccn3)cc(C)c2c1`, for which the growth is 7.16% (active).

For the molecule `O=C(c1ccc(Cl)cc1)c1ccc(Cl)cc1`, the growth is 101%.

For `C[C@]12CC[C@H](O)CC1=CC[C@@H]1[C@@H]2CC[C@]2(C)C(c3cccnc3)=CC[C@@H]12`, the growth is 72.3%.

Consider `Cc1cc(C)c(C(=O)c2cccs2)c(C)c1`, for which the growth was 74.4%.

Another assay concerns NCI-H522 lung. The assay is described as above. Conditions: 10 µM.
As for `Cc1ccc(/C=C/C(=O)c2ccc(F)cc2)s1`, the growth was 62.8%.

With `O=C1Nc2ccc(Cl)cc2/C1=C/c1cccs1`, the growth is 96.2%.

For `N=C1c2nc3n(c2C(=O)c2nc4n(c21)CCCCC4)CCCCC3`, the growth was 90.9%.

In the case of `O=C(c1ccccc1)c1ccc(Oc2ccc([N+](=O)[O-])cc2[N+](=O)[O-])cc1`, the growth is -26.6% (active).

Consider `CC[C@H]1CN2CCc3cc(OC)c(OC)cc3C2C[C@@H]1CC1NCCc2cc(OC)c(OC)cc21` (stereo partly drawn), for which the growth is -71.2% (active).

For `O=C(/C=C/c1cccc(O)c1)c1cccc(-n2cc(-c3ccccc3)[nH]c2=O)c1`, the growth was -21.8% (active).

Consider `CCOC(=O)Nc1cc(-c2ccc(C)c(NS(C)(=O)=O)c2)nn2c(C)nnc12`, for which the growth was -11.8% (active).

On to `C1CCC(C(CC2CCCCN2)C2CCCCC2)CC1` (stereo not drawn), for which the growth is -16.8% (active).

For `C[C@H]1c2cccc(O)c2C(O)=C2C(=O)[C@]3(O)C(O)=C(C(N)=O)C(=O)[C@@H](N(C)C)[C@@H]3[C@@H](O)[C@@H]21`, the growth was 45.4%.

With `COc1ccc(C(=O)COc2cccc(/C=C3\COc4ccc5ccccc5c4C3=O)c2)cc1`, the growth is 44.1%.

`CN1CCC[C@@H]1CCO[C@](C)(c1ccccc1)c1ccc(Cl)cc1`: the growth is 88%.

On to `C=CCNC(=O)/C(=C/c1cccc([N+](=O)[O-])c1)NC(=O)c1ccccc1`, for which the growth was 97.5%.

With `CCc1ccc(-c2nc(SCC(=O)NC3CCCCC3)n[nH]2)cc1`, the growth is 73.6%.

For the molecule `Cc1cc2ccccn2c1C(=O)c1ccc(C(=O)c2ccccc2)cc1`, the growth was 79.7%.

As for `C[N+]1(C)C2CC[C@@H]1CC(OC(=O)C(O)c1ccccc1)C2` (stereo partly drawn), the growth is 110%.

With `CC(C)Sc1nc(-c2ccc(Br)cc2)c(C#N)c(N2CCCCC2)n1`, the growth was 99.3%.

As for `CCOC(=O)c1sc(NC(=O)COc2cccc(/C=C3\CCc4cc(OC)ccc4C3=O)c2)nc1C`, the growth is 43.9%.

With `Nc1ccc(Oc2c(F)c(F)c(Oc3ccc(N)cc3)c(F)c2F)cc1`, the growth is 90.4%.

As for `CC12CCC3C(=CCc4cc(O)ccc43)C1CCC2=O` (stereo not drawn), the growth was 97%.

On to `COc1cccc(C2=NN(C(C)=O)C(c3cc(OC)c(OC)c(OC)c3)C2)c1` (stereo not drawn), for which the growth was -38% (active).

For the molecule `Cc1ccc(S(=O)(=O)NCCN2c3nc4ccccc4cc3Sc3cc4ccccc4nc32)cc1`, the growth was 52.8%.

Turning to `COc1cc(-c2nc3nc4sc(C)c(C)c4c(=O)n3[nH]2)cc(OC)c1OC`, the growth is 61.4%.

As to `O=C(CNc1ccc2c(c1)C(=O)c1ccccc1C2=O)Nc1ccc2c(c1)C(=O)c1ccccc1C2=O`, the growth was -96.2% (active).

For the molecule `CC(C)=CCNc1ncnc2c1ncn2C1OC(COP(=O)(O)O)C(O)C1O` (stereo not drawn), the growth is 9.55% (active).

In the case of `CCCCc1ccc(C(N)=O)nc1`, the growth is 85.3%.

Consider `Oc1ccccc1/C=N/N1CCCCCC1`, for which the growth is 104%.

With `CCOc1nc(-c2ccco2)n2nc(-c3ccco3)cc2n1`, the growth is 99.1%.

On to `Cc1onc(-c2ccccc2Cl)c1C(=O)N[C@@H]1C(=O)N2[C@@H]1SC(C)(C)[C@@H]2C(=O)O`, for which the growth was 96.1%.

Take `O=C(Nc1ccccc1)P(=O)(O)c1ccccc1`: the growth is 102%.

Take `CC(C)CC1NC(=O)C(CCCN)NC(=O)C(C(C)C)NC(=O)C2CCCN2C(=O)C(Cc2ccccc2)NC(=O)C(CC(C)C)NC(=O)C(CCCN)NC(=O)C(C(C)C)NC(=O)C2CCCN2C(=O)C(Cc2ccccc2)NC1=O` (stereo not drawn): the growth was -80.7% (active).

Take `Cc1nn(-c2nc3ccccc3s2)c(C)c1Oc1ccccc1O`: the growth was 59.9%.

In the case of `O=C(/C=C/c1ccc([N+](=O)[O-])cc1)c1ccc2c3c(cccc13)CC2`, the growth was 70.4%.

As for `O=C(N/N=C/c1cccc([N+](=O)[O-])c1)c1ccc(Br)o1`, the growth was 85.7%.

Consider `CCN(Cc1cccc(S(=O)(=O)[O-])c1)c1ccc(C(=C2C=CC(=[N+](CC)Cc3cccc(S(=O)(=O)O)c3)C=C2)c2ccccc2S(=O)(=O)O)cc1`, for which the growth is 99.4%.

For the molecule `c1ccc2nc(N/N=C3\CCCCC3C3CCCCC3)ccc2c1` (stereo not drawn), the growth is 60%.

Turning to `COc1ccc2nc(N/N=C(\C)c3ccccn3)cc(C)c2c1`, the growth was -20.8% (active).

With `O=C(c1ccc(Cl)cc1)c1ccc(Cl)cc1`, the growth was 85.2%.

As for `C[C@]12CC[C@H](O)CC1=CC[C@@H]1[C@@H]2CC[C@]2(C)C(c3cccnc3)=CC[C@@H]12`, the growth was 35.7%.

On to `Cc1cc(C)c(C(=O)c2cccs2)c(C)c1`, for which the growth is 93.3%.

Source of the values: PubChem BioAssay (NCI).
